From PubChem BioAssay
Most compounds without a hit are left out; they make up all but 1.3% or so of the library.
AmpC no deterg = blocks E. coli AmpC beta-lactamase in detergent-free assay | P00811 | AmpC nitrocefin hydrolysis, absorbance 480 nm, 0.0001% Triton | Potency, µM (doses to about 57.1 µM), actives largely listed as inhibitors | actives 0.52% (n = 330,000) | AID 485341; also: nearly all actives have a fitted effect of over 20% in size
Target sequence (P00811 whole entry, looked up): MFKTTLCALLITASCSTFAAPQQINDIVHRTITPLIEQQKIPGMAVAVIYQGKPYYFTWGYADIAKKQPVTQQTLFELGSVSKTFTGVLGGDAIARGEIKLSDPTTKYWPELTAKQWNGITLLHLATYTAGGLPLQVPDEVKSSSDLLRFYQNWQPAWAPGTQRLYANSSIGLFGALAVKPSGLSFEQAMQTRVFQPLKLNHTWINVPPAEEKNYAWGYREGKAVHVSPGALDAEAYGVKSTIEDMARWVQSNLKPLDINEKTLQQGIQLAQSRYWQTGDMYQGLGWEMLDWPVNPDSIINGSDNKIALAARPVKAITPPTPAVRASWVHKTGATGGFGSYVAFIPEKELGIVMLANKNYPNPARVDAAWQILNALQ
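20 mM phosphate pH 7.0 + 0.01% (detergent screen) or 0.0001% Triton X-100; 5.3 nM AmpC reagent; cpd preinc 15 min RT; nitrocefin (800 uM stock) to start; A480 q20 s × 4 min; Activity was normalised to no-enzyme and no-compound control wells.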
AMA1-RON2 inh = inhibitors of Plasmodium falciparum AMA1-RON2 interaction. actives 0.2% (n = 360,000). AlphaScreen AMA1-biotinylated RON2 peptide binding. Potency, µM (doses to about 58.2 µM), actives largely listed as inhibitors; also: nearly all actives have a fitted effect of over 45% in size
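AMA1 (3D7) with his tag at 25 nM final met compounds first, then biotinylated RON2 peptide at 25 nM; detection used donor plus acceptor beads, 10 µg/mL apiece, read by AlphaScreen after 30 min at room temperature.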
VACV Venus inh = inhibitors of vaccinia virus (Venus reporter); Potency, µM (series often up to 36.5 µM), hits mostly inhibitors; actives 0.46% (n = 330,000); Vaccinia virus Venus reporter expression, fluorescence; calls by dose curve; tested in A549 cells; also: nearly all actives have a fitted effect of over 30% in size
VACV mCherry inh = vaccinia inhibition (mCherry reporter); actives 0.63% (n = 310,000); AID 720579; Vaccinia virus mCherry reporter infection, fluorescence; Potency, µM (series often up to 36.5 µM), usual class: inhibitors; calls by dose curve; tested in A549 cells; also: nearly all actives have a fitted effect of over 35% in size
AmpC detergent = AmpC beta-lactamase inhibition with detergent present | P00811 | AmpC hydrolysis of nitrocefin, absorbance 480 nm, 0.01% Triton | Potency, µM (titrated, usually from 114 µM), most hits filed as inhibitors | actives 0.041% (n = 370,000); also: nearly all actives have a fitted effect of over 25% in size
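AmpC (5.3 nM in the dispensed reagent) in 20 mM phosphate pH 7.0 with 0.01% (detergent screen) or 0.0001% Triton X-100 was preincubated with compounds for 15 min at room temperature. Nitrocefin was then added from an 800 uM solution, and hydrolysis was followed at 480 nm.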
SARS PLpro yeast = SARS-CoV PLP inhibition in yeast | AID 485353 | Potency, µM (top dose mostly 32.9 µM), most hits filed as activators | actives 0.19% (n = 330,000) | S. cerevisiae expressing SARS-CoV PLpro, growth rescue; calls by dose curve; also: nearly all actives have a fitted effect of over 55% in size
Large screens that a line does not name were inactive; ! = not active in a repeat. Unless noted, calls follow the shape of the dose curve; as a rule, active = well fitted curve in the direction sought with a large enough effect; inconclusive = small, poorly fitted or top-dose-only effect, or another doubt; inactive = no such curve, though single readings can be large; an effect the other way counts as inactive or inconclusive.

CCCCC#Cc1cncc(C(=O)NN)c1	none
Cc1nc(C(=O)N(Cc2cc3ccc(F)cc3nc2N2CCC(O)CC2)CC2CCCO2)cs1 (stereo not given)	none (no result: AmpC no deterg, AMA1-RON2 inh, AmpC detergent, SARS PLpro yeast)
Cc1c(O)nc(SCC(=O)Nc2ccc3c4c(cccc24)CC3)n(-c2ccccc2)c1=O	AmpC no deterg 35µM, SARS PLpro yeast inconclusive
O=C(Nc1ccccc1)c1cccc(C(=O)Nc2ccccc2)n1	none
CN(CCN(C)c1nc(-c2cccs2)nc2ccccc12)C(=O)OC(C)(C)C	none (no result: AmpC no deterg, AMA1-RON2 inh, AmpC detergent, SARS PLpro yeast)
O=C(/C=C/c1ccc(F)cc1)c1cc(Br)ccc1O	none
Cc1csc(NC(=O)CSc2ccc(-c3ccccn3)nn2)n1	AMA1-RON2 inh 32µM (no result: VACV Venus inh, VACV mCherry inh)
CC(C)Oc1ccc(C(=O)Nc2nc3c(s2)CC(C(C)(C)C)CC3)cc1 (stereo not given)	none (no result: AmpC no deterg, AMA1-RON2 inh, SARS PLpro yeast)
CCOc1ccccc1C1N=C(c2ccc(OC)cc2)CC(c2ccccc2O)N1 (stereo not given)	AmpC no deterg 32µM, VACV mCherry inh inconclusive
CN(c1ccccc1)S(=O)(=O)c1cccc(NC(=O)COC(=O)C2CCCCC2)c1	AmpC no deterg 3.5µM
COc1ccccc1C1CN(Cc2cccc3c2OCO3)Cc2ccccc2O1 (stereo not given)	none (no result: AmpC no deterg, AMA1-RON2 inh, AmpC detergent, SARS PLpro yeast)
O=C(Nc1ccc(Cl)cc1)N1CCN(c2ccc3nnc(-c4ccccc4)n3n2)CC1	VACV Venus inh inconclusive, VACV mCherry inh 10µM (no result: AmpC no deterg, AMA1-RON2 inh, SARS PLpro yeast)
COc1cc(-c2cccc(Cl)c2)cc2c1OCCN(C(=O)CCn1ccc(C)n1)C2	none (no result: AmpC no deterg, AMA1-RON2 inh, AmpC detergent, SARS PLpro yeast)
Cc1ccn2c(NC3CCCCC3)c(-c3cccc(SC4CCCCC4)c3)nc2c1	VACV Venus inh inconclusive, VACV mCherry inh inconclusive (no result: AmpC detergent)
O=c1[nH]cc(F)c(=O)[nH]1	VACV mCherry inh 5.6µM
C=C1C(=O)OC2C1CCC(C)=C1C(=O)C3OC3(C)C12 (stereo not given)	VACV Venus inh inconclusive, VACV mCherry inh 11µM (no result: AmpC no deterg, AmpC detergent, SARS PLpro yeast)
COc1cc(OC)c2nc(-c3cc4c(c(OC)c3)OCCN(C(=O)C(C)c3n[nH]c(=O)c5ccccc35)C4)cc(C)c2c1 (stereo not given)	none (no result: AmpC no deterg, AMA1-RON2 inh, AmpC detergent, SARS PLpro yeast)
O=C1Nc2ccccc2Oc2cc(Oc3ccccc3)ccc21	AmpC no deterg 10µM (no result: AMA1-RON2 inh)
CN(C)c1ccc(NC(=O)c2ccc([N+](=O)[O-])cc2Cl)cc1	AmpC detergent 100µM
CCC(C)Sc1cccc(-c2nc3cc(C)ccn3c2NC2CCCCC2)c1 (stereo not given)	VACV Venus inh inconclusive, VACV mCherry inh 7.9µM! (no result: AmpC detergent)
O=C1/C(=C\c2ccccc2)CN(C(=O)CCN2CCCCC2)C/C1=C/c1ccccc1	VACV Venus inh 11µM, VACV mCherry inh 13µM (no result: AmpC no deterg, AmpC detergent, SARS PLpro yeast)
CN1CCOc2ccc(S(=O)(=O)N3CCN(S(=O)(=O)c4c(F)cccc4F)CC3)cc21	none (no result: AMA1-RON2 inh, VACV Venus inh, VACV mCherry inh)
CO[C@H]1/C=C\O[C@@]2(C)Oc3c(C)c(O)c4c(O)c(c(C=NN5CCN(C6CCCC6)CC5)c(O)c4c3C2=O)NC(=O)C(C)=CC=C[C@H](C)[C@H](O)[C@@H](C)[C@@H](O)[C@@H](C)[C@H](OC(C)=O)[C@H]1C	none (no result: AmpC no deterg, AMA1-RON2 inh, AmpC detergent, SARS PLpro yeast)
COc1cccc(C(=O)NCC2Cc3cccc(-c4cccnc4)c3O2)c1 (stereo not given)	none (no result: AmpC no deterg, AMA1-RON2 inh, AmpC detergent, SARS PLpro yeast)
O=C1/C(=C/C=C/c2ccco2)SC(=S)N1c1ccc(O)cc1	AmpC no deterg 16µM, AMA1-RON2 inh inconclusive, VACV mCherry inh inconclusive
O=C1C(Cl)=CC(=Nc2ccc(O)cc2)C=C1Cl	AmpC no deterg 28µM, AmpC detergent inconclusive (no result: VACV Venus inh, VACV mCherry inh)
COCC1CCCN(Cc2ccc3c(c2)CN(C(=O)c2cnn(C(C)C)c2)CCO3)C1 (stereo not given)	none (no result: AmpC no deterg, AMA1-RON2 inh, AmpC detergent, SARS PLpro yeast)
O=C(/C=C/c1ccccc1)c1cc(Br)ccc(=O)c1O	VACV Venus inh inconclusive, AmpC detergent inconclusive, SARS PLpro yeast 22µM (no result: VACV mCherry inh)
Cc1ccc(C(=O)N/C(=C\c2ccco2)C(=O)NCCCn2ccnc2)cc1C	AMA1-RON2 inh 17µM
COCCCNc1ncnc2sc(C(=O)N3CCOCC3)c(C)c12	none (no result: AmpC no deterg, AMA1-RON2 inh, AmpC detergent, SARS PLpro yeast)
COc1ccc(-c2nc3cc(C)ccc3cc2CN(C(=O)c2ccc(C)s2)C2CC2)cc1OC	none (no result: AmpC no deterg, AMA1-RON2 inh, AmpC detergent, SARS PLpro yeast)
CC(C)C(C(=O)O)N1C(=O)/C(=C/C=C/c2ccco2)SC1=S (stereo not given)	AMA1-RON2 inh inconclusive, AmpC detergent inconclusive
NCCc1cc(O)c(O)cc1O	AMA1-RON2 inh 0.79µM (no result: AmpC no deterg, AmpC detergent, SARS PLpro yeast)
O=C1/C(=C\c2ccc(Cl)c(Cl)c2)CN(C(=O)CCN2CCOCC2)C/C1=C/c1ccc(Cl)c(Cl)c1	VACV Venus inh 11µM, VACV mCherry inh inconclusive (no result: AmpC no deterg, AmpC detergent, SARS PLpro yeast)
CCCCCCC#Cc1cncc(C(=O)NNC(=O)Nc2cc(Cl)cc(Cl)c2)c1	AmpC no deterg 16µM, VACV mCherry inh inconclusive
CC1CCCN(c2cc(N(C)CCO)c([N+](=O)[O-])c3nonc23)C1 (stereo not given)	none
CCCCCC(=O)NC(=S)Nc1ccc(N2CCOCC2)cc1	SARS PLpro yeast 13µM
CCN(CC)c1ccc(NC(=O)/C=C\c2ccccc2Cl)cc1	VACV Venus inh inconclusive
CCN(CC)c1ccc(NC(=O)COC(=O)CSc2ccc(Br)cc2C)cc1	AMA1-RON2 inh 10µM, AmpC detergent inconclusive
CN(C)c1ccc(NC(=O)c2cccc(C(=O)Nc3ccc(N(C)C)cc3)n2)cc1	AMA1-RON2 inh 10µM
CN(C)c1ccc(NC(=O)/C=C/c2ccccc2Cl)cc1	AmpC no deterg 2.5µM, AMA1-RON2 inh inconclusive, AmpC detergent inconclusive
NS(=O)(=O)c1cccc(NC(=O)COC(=O)C2CCCCC2)c1	none
CN(CCO)c1cc(N2CCCCC2)c2nonc2c1[N+](=O)[O-]	AMA1-RON2 inh 1.8µM
CC(C)C1N=C(c2ccc3c(c2)OCO3)CC(c2ccccc2O)N1 (stereo not given)	none (no result: VACV Venus inh, VACV mCherry inh)
